The source of these data is PubChem BioAssay.

For orientation: inhibition means the relative decrease from the control value, in per cent.

Values joined by “and” are separate entries in the source; they are usually repeats but may differ in a detail not shown here. Equal entries are not always repeated. Active and inactive are the calls of the source. How the calls were made is not given here.

L-lactate dehydrogenase (Plasmodium falciparum (isolate CDC / Honduras)), sequence (Q27743 whole entry, looked up): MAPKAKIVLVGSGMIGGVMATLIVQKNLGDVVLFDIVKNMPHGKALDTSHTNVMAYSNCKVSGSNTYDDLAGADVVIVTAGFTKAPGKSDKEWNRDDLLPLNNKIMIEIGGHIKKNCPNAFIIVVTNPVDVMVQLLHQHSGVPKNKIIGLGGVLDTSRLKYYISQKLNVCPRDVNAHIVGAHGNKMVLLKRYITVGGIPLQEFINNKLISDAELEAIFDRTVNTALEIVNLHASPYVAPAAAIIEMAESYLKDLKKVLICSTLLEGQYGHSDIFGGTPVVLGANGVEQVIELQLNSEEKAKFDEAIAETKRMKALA

The first assay concerns the target L-lactate dehydrogenase (Plasmodium falciparum (isolate CDC / Honduras)) (UniProt Q27743). Description: PfLDH activity inhibition – cell lysate, 3D7 strain, counter-screen for P. falciparum growth inhibition project (AID 2304).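 Further: 0% = vehicle and 100% = reference inhibitor.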 As to conditions: P. falciparum 3D7 crude extract, LDH APAD/NBT absorbance; at 2 µM; active compounds read high. A general note: Counterscreens check selectivity or assay interference.
As for `COc1ccc(NC(=O)N2CCN(CCCCCNC(=O)/C=C/c3ccc(C(F)(F)F)cc3)CC2)cc1Cl`, the inhibition is -2% (inactive). The same measure, in the same setting: with `O=C(Nc1ccc(Cn2ncc(N3CCCNCC3)c(Cl)c2=O)cc1)Nc1ccc(-c2ccccc2)cc1` the figure was -2% (inactive) and 8% (inactive); with `O=C(NCCc1ccc(Cl)c(Cl)c1)c1ccc(CNC(=O)c2ccc(O)c(-c3ccc(Cl)c(Cl)c3)c2)cc1`, -6% (inactive). For the compound `CC(=O)N1N=C(c2ccc(Cl)cc2)Sc2c1nc(C1CCCCC1)n2C(C)=O`, the inhibition is -1% (inactive). Take `CN1CCCN(Cc2ccc(-c3cccc(NC(=O)c4ccc(F)cc4)c3)cc2)CC1`: the inhibition is 1% (inactive). With `NC(=O)COc1cccc2c1CCN(CCN1CCC(NC(=O)c3ccc(-c4ccc(Cl)cc4)cc3)CC1)C2`, the inhibition was -1% (inactive). Same read-out and setting: then `C=C[C@H]1CN(CCCCCCC)CC[C@H]1CCN(C)c1ccnc2ccc(OC)cc12`, with -1% (inactive); and `CC(C)(C)CN1C(=O)C(c2ccccc2)(c2ccccc2)N=C1N`, with 1% (inactive); and `CN(C)CCOc1cc(NC(=O)Nc2ccc(-c3ccncc3)c(C(F)(F)F)c2)ccc1Cl`, with 3% (inactive).

For `Cc1cc(NCCC(=O)NCCc2ccccc2)nc(NCCc2ccc(F)cc2)n1`, the inhibition was -1% (inactive). On the same count and under the same terms, then `C[C@H](Cc1ccc(C[C@@H](C)NCC(O)c2cc(Cl)c(N)c(Cl)c2)cc1)NCC(O)c1cc(Cl)c(N)c(Cl)c1` (some centres not stated), with -3% (inactive); and `FC(F)(F)c1ccc2nccc(NN=Cc3ccc(Cl)cc3)c2c1`, with -2% (inactive). `Cc1cc(N[C@@H](Cc2ccccc2)C(=O)NC2CCCC2)nc(NCCc2cccs2)n1`: the inhibition was -2% (inactive).

With `N#Cc1cccc(NC(=O)Nc2ccc(CC(=O)N3CCc4cc(Cl)c(N5CCN(C/C=C/c6ccccc6)CC5)cc43)cc2)c1`, the inhibition was -4% (inactive). Still for that read-out and setting: with `O=C(Nc1ccc(CN2CCN(S(=O)(=O)c3ccc(Cl)s3)CC2)cc1)c1cccs1` the figure was 2% (inactive).

Regarding `CC(CCCCC(=O)Nc1ccc(C(F)(F)F)cc1)NCC(O)c1cccc(Cl)c1` (configuration not stated), the inhibition was -8% (inactive). Consider `COc1ccc(NC(=O)c2cc(-c3ccc(NC(C)=O)cc3)cnc2N)cc1`, for which the inhibition was 4% (inactive).

Test system in a further assay: not listed separately
As to the kind of experiment: inhibition of 3D7 malaria parasite growth – strain 3D7 (AID 2306).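 Further: 0% = DMSO wells and 100% = chloroquine plus artemisinin control wells.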 As to conditions: P. falciparum 3D7 erythrocytic growth, LDH absorbance, 72 h; at 2 µM; active compounds read high.
Consider `OC(CNc1ccnc(Nc2cccc(Cl)c2)n1)c1cccc(C(F)(F)F)c1` (configuration not stated), for which the growth inhibition was 101% (active). Still for that read-out and setting: then `CC1CN(Cc2cccc(-c3ccc(-c4nc5ccc(F)cc5[nH]4)cc3)c2)CC(C)O1` (configuration not stated), with 87% (active).

As to `COc1cc(F)c2ncc(Cl)c([C@H](O)CN3CCC(NCc4cc5c(cn4)OCCO5)CC3)c2c1`, the growth inhibition is 102% (active). For the compound `COc1ccc2nc(C)cc(NN=Cc3ccccc3Cl)c2c1`, the growth inhibition is 100% (active). Still for that read-out and setting: with `Cn1nccc1C(=O)NCCNCc1ccc(-c2ccc(-c3nc4ccc(C(F)(F)F)cc4[nH]3)cc2)cc1` the figure was 100% (active); with `COc1ccccc1C1CCN(C2CCC(NC(=O)/C=C/c3cc(F)cc(F)c3)CC2)CC1` (configuration not stated), 91% (active); with `CN(C)CCCOc1ccc(CCCCc2ccc(Cl)cc2C(=O)c2ccccc2)cc1`, 92% (active). In the case of `O=C(C=Cc1ccc(C(=O)Nc2ccc(C3=NCCN3)cc2)cc1)Nc1ccc(C2=NCCN2)cc1`, the growth inhibition is 97% (active).

For `Cc1ccc2nc(C)cc(NC(=O)Nc3ccc(N(C)C)cc3)c2c1`, the growth inhibition was 100% (active). The same measure, in the same setting: with `CC(C)c1ccc(CN2CCCCC(NC(=O)c3cc(-c4ccccc4Cl)cs3)C2)cc1` (configuration not stated) the figure was 100% (active).

With `CCNc1cc(C(=O)N[C@@H](Cc2ccccc2)[C@H](O)CNCCc2ccccc2)cc(N2CCCC2=O)c1`, the growth inhibition is 92% (active). The same measure, in the same setting: with `COc1cc(C(F)(F)F)c2cc(CNCCCNc3nc4ccccc4[nH]3)[nH]c2c1` the figure was 101% (active); with `FC(F)(F)c1cccc(CNCCCCCNCc2ccc(Cl)cc2)c1`, 91% (active).

Take `CC(=O)Nc1ccc(CN2Cc3ccc(NC(=O)Nc4ccc(Oc5ccccc5)cc4)cc3C2)s1`: the growth inhibition was 91% (active).

For the compound `COCc1cccc(-c2cc(-c3ccc(S(C)(=O)=O)cc3)cnc2N)c1`, the growth inhibition was 98% (active). Still for that read-out and setting: then `CCCCCCCCNc1c2ccc(Cl)cc2nc2ccc(OC)cc12`, with 89% (active); and `Oc1ccc(Cl)cc1CN1CCCC(COC(c2ccc(F)cc2)c2ccc(F)cc2)C1` (configuration not stated), with 98% (active). Still for that read-out and setting: with `CN1CCN(Cc2ccc(-c3cc4nccc(Nc5ccc(Oc6ccccc6)cc5)c4cc3Cl)o2)CC1` the figure was 100% (active); with `O=C(NCC1CCN(Cc2ccc(F)cc2)C1)c1cc(-c2cccc(C(F)(F)F)c2)cs1` (configuration not stated), 93% (active). On the same count and under the same terms, then `Cn1ccnc1S(=O)(=O)CCNCc1ccc(-c2ccc3ncnc(Nc4ccc(OCc5cccc(F)c5)c(Cl)c4)c3c2)o1`, with 101% (active); and `CCC(CC(NCCCCNC(=O)c1ccc(NC(=O)c2ccc(Cl)cc2)cc1)c1ccccc1)c1ccccc1OC` (configuration not stated), with 100% (active) and 89% (active); and `N#CC(c1ccc(Br)cc1)c1ccc2c(C(F)(F)F)cc(C(F)(F)F)nc2n1` (configuration not stated), with 101% (active).

Consider `O=C(CCCCCNC(=O)c1ccc(O)c(-c2ccc(Cl)c(Cl)c2)c1)NCCN1CCCCC1`, for which the growth inhibition was 93% (active). On the same count and under the same terms, with `COc1ccc(NC(=O)N2CCN(CCCCCNC(=O)/C=C/c3ccc(C(F)(F)F)cc3)CC2)cc1Cl` the figure was 94% (active); with `O=C(Nc1ccc(Cn2ncc(N3CCCNCC3)c(Cl)c2=O)cc1)Nc1ccc(-c2ccccc2)cc1`, 93% (active); with `O=C(NCCc1ccc(Cl)c(Cl)c1)c1ccc(CNC(=O)c2ccc(O)c(-c3ccc(Cl)c(Cl)c3)c2)cc1`, 97% (active).

`CC(=O)N1N=C(c2ccc(Cl)cc2)Sc2c1nc(C1CCCCC1)n2C(C)=O`: the growth inhibition was 103% (active). Same read-out and setting: then `CN1CCCN(Cc2ccc(-c3cccc(NC(=O)c4ccc(F)cc4)c3)cc2)CC1`, with 89% (active); and `NC(=O)COc1cccc2c1CCN(CCN1CCC(NC(=O)c3ccc(-c4ccc(Cl)cc4)cc3)CC1)C2`, with 92% (active); and `C=C[C@H]1CN(CCCCCCC)CC[C@H]1CCN(C)c1ccnc2ccc(OC)cc12`, with 97% (active). The same measure, in the same setting: with `CC(C)(C)CN1C(=O)C(c2ccccc2)(c2ccccc2)N=C1N` the figure was 98% (active). The same measure, in the same setting: with `CN(C)CCOc1cc(NC(=O)Nc2ccc(-c3ccncc3)c(C(F)(F)F)c2)ccc1Cl` the figure was 100% (active); with `Cc1cc(NCCC(=O)NCCc2ccccc2)nc(NCCc2ccc(F)cc2)n1`, 92% (active); with `C[C@H](Cc1ccc(C[C@@H](C)NCC(O)c2cc(Cl)c(N)c(Cl)c2)cc1)NCC(O)c1cc(Cl)c(N)c(Cl)c1` (some centres not stated), 98% (active).

Turning to `FC(F)(F)c1ccc2nccc(NN=Cc3ccc(Cl)cc3)c2c1`, the growth inhibition is 102% (active). In the case of `Cc1cc(N[C@@H](Cc2ccccc2)C(=O)NC2CCCC2)nc(NCCc2cccs2)n1`, the growth inhibition is 99% (active). Still for that read-out and setting: then `N#Cc1cccc(NC(=O)Nc2ccc(CC(=O)N3CCc4cc(Cl)c(N5CCN(C/C=C/c6ccccc6)CC5)cc43)cc2)c1`, with 91% (active); and `O=C(Nc1ccc(CN2CCN(S(=O)(=O)c3ccc(Cl)s3)CC2)cc1)c1cccs1`, with 92% (active).

Turning to `CC(CCCCC(=O)Nc1ccc(C(F)(F)F)cc1)NCC(O)c1cccc(Cl)c1` (configuration not stated), the growth inhibition was 99% (active). `COc1ccc(NC(=O)c2cc(-c3ccc(NC(C)=O)cc3)cnc2N)cc1`: the growth inhibition was 98% (active).
